A word on the AC50: it is the concentration giving half of the maximal activity seen.

Among the data in PubChem BioAssay (EPA / NIEHS) are outcome and AC50 values, retold here.

Values joined by “and” are separate entries in the source; they are usually repeats but may differ in a detail not shown here. Equal values may be shown once. Active and inactive are the calls of the source. Rule for the calls: active = hit-call score of the fitted dose curve at least 0.9, where 1 is the maximum; inactive = score below 0.9.

Read-out in this assay: KRT18 (gene 3875)
Nature of the assay: BSK_BF4T_Keratin818: BioMAP Diversity Plus: BF4T Assay for Keratin 818 Biomarker Activity (AID 2284266). As to conditions: primary human bronchial epithelial cells with fibroblasts. In outline: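 Keratin 8/18 levels quantified by ELISA after 24 h chemical treatment of bronchial epithelial cell/dermal fibroblast co-cultures, fitted in positive direction relative to DMSO. Parallel SRB staining tracks overt cytotoxicity.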
On to `NC(=O)C(F)(F)C(F)(F)C(F)(F)C(F)(F)F`, for which the result was inactive.

With `C=C(C)C(=O)OCC(F)(F)C(F)(F)C(F)(F)F`, the result was inactive.

As for `C=CC(F)(F)C(F)(F)C(F)(F)C(F)(F)C(F)(F)C(F)(F)C(F)(F)C(F)(F)F`, the result was inactive.

On to `C=CC(=O)OCC(F)(F)C(F)(F)C(F)(F)C(F)(F)COC(=O)C=C`, for which the result was inactive.

Take `C=C(C)C(=O)OCCC(F)(F)C(F)(F)C(F)(F)C(F)(F)C(F)(C(F)(F)F)C(F)(F)F`: the result was inactive.

For `O=S(=O)(OCCOC(F)(F)F)C(F)(F)F`, the result was inactive.

Regarding `O=C(O)C(F)(OC(F)(F)C(F)(OC(F)(F)C(F)(F)C(F)(F)F)C(F)(F)F)C(F)(F)F` (centres undefined), the outcome was inactive.

In the case of `O=C(O)C(F)(F)C(F)(F)F`, the outcome was inactive.

Regarding `O=C(O)C(F)(F)C(F)(F)C(F)(F)F`, the outcome was inactive.

Regarding `OCC(F)(F)C(F)(F)C(F)(F)C(F)F`, the result was inactive.

For `O=C(Cl)C(F)(F)C(F)(F)C(F)(F)C(F)(F)C(F)(F)C(F)(F)C(F)(F)C(F)(F)F`, the AC50 is 44.5 µM (active) and 46.1 µM (active) and 44.3 µM (active).

For `OCCCC(F)(F)C(F)(F)C(F)(F)C(F)(F)C(F)(F)C(F)(F)C(F)(F)F`, the AC50 was 23.7 µM (active) and 47.1 µM (active).

Consider `CC(C)(C)C(=O)CC(=O)C(F)(F)C(F)(F)C(F)(F)F`, for which the outcome was inactive.

Take `FC(F)(I)C(F)(F)C(F)(F)C(F)(F)I`: the AC50 was 46.6 µM (active) and 47.8 µM (active) and 47.4 µM (active).

`O=S(=O)(O)C(F)(F)C(F)(F)C(F)(F)C(F)(F)C(F)(F)C(F)(F)C(F)(F)F`: the outcome was inactive.

For `FC(F)(F)C(F)(F)C(F)(F)C(F)(F)CCI`, the result was inactive.

Turning to `O=C(O)C(F)(F)C(F)(F)C(F)(F)C(F)(F)C(F)(F)C(F)(F)C(F)(F)C(F)(F)C(F)(F)C(F)(F)C(F)(F)C(F)(F)F`, the outcome was inactive.

On to `C=CC(=O)OCC(F)(F)C(F)(F)C(F)(F)C(F)(F)C(F)(F)C(F)(F)C(F)(F)F`, for which the outcome was inactive.

For the molecule `FC(F)(F)C(F)(F)C(F)(F)C(F)(F)C(F)(F)C(F)(F)C(F)(F)I`, the outcome was inactive.

With `O=C(O)C=C(C(F)(F)F)C(F)(F)F`, the outcome was inactive.

`O=C(O)C(F)(F)C(F)(F)C(F)F`: the result was inactive.

As to `Cc1ccc(S(=O)(=O)OCC(F)(F)C(F)(F)C(F)(F)C(F)(F)C(F)(F)C(F)F)cc1`, the outcome was inactive.

With `FC(F)(F)C(F)(F)C(F)(F)C(F)(F)C(F)(F)C(F)(F)CC1CO1` (centres undefined), the outcome was inactive.

As to `FC(F)(F)C(F)(F)C(F)(F)C(F)(F)C(F)(F)C(F)(F)CCS`, the outcome was inactive.

Consider `O=C(O)C(F)(F)C(F)(F)C(F)(F)C(F)(F)C(F)(F)C(F)(F)C(F)(F)C(F)(F)Cl`, for which the AC50 was 45 µM (active) and 49.7 µM (active).

For the molecule `OCC(F)(F)C(F)(F)C(F)(F)F`, the result was inactive.

For the molecule `O=C(O)C(F)(F)C(F)(F)C(F)(F)C(F)(F)C(F)(F)C(F)(F)C(F)(F)C(F)(F)C(F)(F)C(F)F`, the AC50 is 22.7 µM (active) and 30 µM (active).

For `FC(F)(Br)C(F)(F)C(F)(F)C(F)(F)C(F)(F)C(F)(F)Br`, the result was inactive.

Turning to `O=C(O)C(F)(OC(F)(F)C(F)(OC(F)(F)C(F)(OC(F)(F)C(F)(F)C(F)(F)F)C(F)(F)F)C(F)(F)F)C(F)(F)F` (centres undefined), the result was inactive.

Regarding `OCC(F)(F)C(F)(F)C(F)(F)C(F)(F)C(F)(F)C(F)(F)F`, the result was inactive.

`FC(F)(F)C(F)(F)C(F)(F)C(F)(F)C(F)(F)CCI`: the outcome was inactive.

In the case of `FC(F)(F)C(F)(F)C(F)(F)C(F)(F)C(F)(F)C(F)(F)C(F)(F)Br`, the result was inactive.

As for `N=C(N)C(F)(F)C(F)(F)C(F)(F)C(F)(F)C(F)(F)C(F)(F)C(F)(F)F`, the outcome was inactive.

For the molecule `C=CC(F)(F)C(F)(F)C(F)(F)C(F)(F)C(F)(F)C(F)(F)C(F)(F)C(F)(F)C=C`, the result was inactive.
